Active and inactive are the calls of the source. The call rests on the fitted dose curve; in most records, active means well fitted curve in the direction sought with a large enough effect in the repeat runs; inconclusive means weak or mixed curves; inactive means flat fitted curve, though single readings scatter.
assay: qHTS assay to test for compound auto fluorescence at 535 nm (green) in HepG2 cell free culture (AID 720686); settings: Cell-free medium, green autofluorescence 485/535 nm; series mostly up to 91.3 µM; fluorescence, % of fluorescein control: at the top concentration
Excerpt: U.S. Tox21 Program National Center for Advancing Translational Sciences [NCATS] NIH Chemical Genomics Center [NCGC] U.S. Environmental Protection Agency [EPA] National Institutes of Environmental Health Sciences [NIEHS] National Toxicology Program [NTP] U.S. Food and Drug Administration [FDA] Tox21 Assay Overview: Compound auto fluorescence often interferes with screening of the compound library against various biological targets and signaling pathways. Some of these compounds may have fluorophoric properties. Such properties may interfere with the assay outputs resulting in false positives and/or negatives. To decrease such complications and ensure the compound activities are relevant in terms of biological response, the Tox21 10K compound library was screened for auto fluorescence. From the fluorophores used as reporter signals in our screening assays, the auto fluorescence equivalencies of compounds against three fluorophores have been evaluated: Triamterene, Fluorescein and Rose Bengal sodium for blue, green and red fluorescence, respectively. The fluorescence intensities were measured using Excitation/Emission wavelengths at 405/460nm, 485/535nm and 540/590nm for blue, green and red labels, respectively. This assay includes the green fluorescence data.
Tox21 Assay Protocol Summary: 5 uL of culture medium (MEM containing 10% FBS) per well was dispensed into black wall/clear bottom 1536-well plates using a Multidrop Combi Dispenser (ThermoFisher Scientific, Waltham, MA). After 23 nL compound or DMSO vehicle was transferred into assay plate by a pintool work station (Kalypsys, San Diego, CA), fluorescence intensities in the assay plates were measured by an Envision (PerkinElmer, Shelton, CT) plate reader using three labels for measuring blue, green and red fluorescence at […] 460, 535 and 590nm respectively.
On the % scale 0 is the no-effect control and ±100 the full control effect.

Row | SMILES | fluorescence, % of fluorescein control
1 | SCCSCCS | -0.115% (inactive)
2 | O=CO | -0.0013% [at 9.17 µM] (inactive)
3 | O=C1OC(=O)c2ccccc21 | -0.0138% (inactive)
4 | O=CN1CCOCC1 | 0.014% (inactive)
5 | C=C(C)[C@@H]1CC[C@@H](C)C[C@@H]1O | -0.0279% (inactive)
6 | CCC(=O)c1ccc(O)cc1 | -0.0632% [at 46 µM] (inactive)
7 | CC1CCC(C(C)(C)S)C(=O)C1 (stereo not given) | -0.0021% (inactive)
8 | O=S1(=O)CCCC1 | -0.0739% (inactive)
9 | CCCCOC(=O)[C@@H](C)Oc1ccc(Oc2ccc(C(F)(F)F)cn2)cc1 | -0.0054% (inactive)
10 | Nc1cc(Cl)cc(S(=O)(=O)O)c1O | -0.0125% [at 95.7 µM] (inactive)
11 | CC(=O)OC(C)c1ccccc1 (stereo not given) | -0.0165% (inactive)
12 | O=C(COCCOCCOCC(=O)Nc1c(I)cc(I)c(C(=O)O)c1I)Nc1c(I)cc(I)c(C(=O)O)c1I | -0.0852% [at 46 µM] (inactive)
13 | NC(=O)C1(N2CCCCC2)CCN(CCCC(=O)c2ccc(F)cc2)CC1 | -0.111% [at 46 µM] (inactive)
14 | C/C=C(\C)C(=O)OCC/C=C\CC | 0.0277% (inactive)
15 | CCCCCCCCCCCCC1CO1 (stereo not given) | 0.0152% (inactive)
16 | CCCCCCCC[Si](OCC)(OCC)OCC | 0.0493% (inactive)
17 | C1=C\CC/C=C\CC/1 | 0.0408% [at 95.7 µM] (inactive)
18 | O=C1NC2NC(=O)NC2N1 (stereo not given) | 0.17% (inactive)
19 | Oc1ccccc1Cc1ccccc1O | -0.0399% (inactive)
20 | CC(C)COC(=O)CC(C(=O)OCC(C)C)S(=O)(=O)O (stereo not given) | -0.0324% (inactive)

Row | SMILES | fluorescence, % of fluorescein control
21 | c1ccc(CNc2ncnc3nc[nH]c23)cc1 | -0.019% (inactive)
22 | CC(C)=CC(C)(C)C | -0.0331% (inactive)
23 | O=C(O)CCNC(=O)c1ccccc1 | 0.0014% [at 46 µM] (inactive)
24 | CC(C)CCCC(C)CC=O (stereo not given) | -0.0036% (inactive)
25 | CCC(CO)CO | 0.0623% (inactive)
26 | O=C(/C=C/c1ccccc1)NCCO | -0.005% [at 46 µM] (inactive)
27 | FC(F)(F)c1ccc(Cl)cc1Cl | -0.0505% (inactive)
28 | CC(C)CCC(=O)CCC(C)C | -0.108% (inactive)
29 | CCCCOC(=O)C(=O)OCCCC | -0.0057% (inactive)
30 | COc1cc2c(Nc3ccc(Br)cc3F)ncnc2cc1OCC1CCN(C)CC1 | 0.0358% [at 46 µM] (inactive)
31 | CCN(CCO)c1cccc(C)c1 | -0.0866% (inactive)
32 | OC(CCN1CCCCC1)(c1ccccc1)c1ccccc1 | 0.0158% [at 46 µM] (inactive)
33 | C[C@H](CCC(=O)NCC(=O)O)[C@H]1CC[C@H]2[C@@H]3[C@H](O)C[C@@H]4C[C@H](O)CC[C@]4(C)[C@H]3C[C@H](O)[C@]12C | -0.0006% (inactive)
34 | CCCCC(C)C(=O)O (stereo not given) | 0.0147% (inactive)
35 | CCCCC(CC)C(=O)OC(C)C (stereo not given) | 0.0229% (inactive)
36 | Cc1ccccc1C(=O)N1CC/C(=N\OS(=O)(=O)O)c2ccc(Cl)cc21 | -0.0731% [at 46 µM] (inactive)
37 | Cc1ccccc1N1CCN(CCc2nnc3n2CCCC3)CC1 | -0.0733% [at 46 µM] (inactive)
38 | C=C(C)C(=O)OC1CC(C)CC(C)(C)C1 (stereo not given) | -0.0172% (inactive)
39 | C1CCN2C[C@@H]3C[C@@H](CN4CCCC[C@@H]34)[C@H]2C1 | 0.104% [at 18.6 µM] (inactive)
40 | CC(CC(=O)O)CC(C)(C)C (stereo not given) | -0.0616% (inactive)

— PubChem BioAssay (Tox21)
